Assay outcomes as filed in PubChem.
Most compounds without a hit are left out; they make up all but 21% or so of the library.
Pf growth 96h: Primary qHTS for delayed death inhibitors of the malarial parasite plastid, 96 hour incubation | P. falciparum luciferase reporter growth, 96 h | 6.9% of 320,000 active | Potency, µM (doses to about 28.7 µM), for the others: at the top dose activity change, negative = inhibition, hits mostly inhibitors; further: potency means the concentration at half of the fitted maximal effect; on the % scale 0 is the no-effect control and ±100 the full control effect
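P. falciparum expressing integrated firefly luciferase grown in erythrocytes (2% hematocrit, 0.05% parasitemia final) with compounds for 96 hours at 37 C, 5% CO2. Growth inhibition read as loss of luminescence after adding luciferase detection reagent.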
Shiga toxin inh: A qHTS for Small Molecule Inhibitors of Shiga Toxin | inhibition, % at 38.7 µM | 9.2% of 290,000 active | Vero cells, Shiga toxin protein synthesis inhibition reporter | AID 2315, 2010; in the data active means inhibition mostly above about 28%, no sharp cut-off; inactive means mostly below about 43%; further: 0% is about no effect
NS1 inh: qHTS Assay for Inhibitors of Influenza NS1 Protein Function; Potency, µM (series often up to 46.1 µM), for the others: at the top dose activity, positive = more growth; 0.4% of 270,000 active; calls by dose curve; further: potency means the concentration at half of the fitted maximal effect; actives are rising curves; nearly all actives have a fitted effect of over 50% in size
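OD600 was taken as the measure of yeast growth restored by compound in an NS1-expressing S. cerevisiae strain. Cells had been washed out of glucose medium and diluted 1:100 into galactose -URA medium, pH 6.0.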
Cycloheximide cs: Cycloheximide Counterscreen for Small Molecule Inhibitors of Shiga Toxin; cell reporter, cycloheximide protein synthesis inhibition counterscreen; max response, %; 12% of 300,000 active; AID 2314, 2010; in the data active means max response mostly above about 13%, no sharp cut-off; inactive means mostly below about 14%; further: read at 38.3 µM for the half of the compounds with a filed dose; 0% is about no effect
Pf growth 48h: Primary qHTS for delayed death inhibitors of the malarial parasite plastid, 48 hour incubation; P. falciparum luciferase growth in erythrocytes, 48 h; Potency, µM (doses to about 28.7 µM), without a hit: at the highest dose activity change, negative = inhibition, most hits filed as inhibitors; 5.9% of 310,000 active; AID 504832, 2011; further: potency means the concentration at half of the fitted maximal effect; on the % scale 0 is the no-effect control and ±100 the full control effect
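Here the parasites carry a stable luciferase gene and grow inside erythrocytes in Albumax-based RPMI medium with compound for one erythrocytic cycle. Activity is scored as loss of luminescent signal.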
An asterisk follows results filed as active; i = inactive; ? = inconclusive; nt = no result given; [ ] = dose if it differs, or a comment. Unless noted, the call rests on the fitted dose curve; in most records, active means well fitted inhibition curve with a large enough effect; inconclusive means small, poorly fitted or top-dose-only effect, or another doubt; inactive means no such curve, though single readings can be large or run the other way.

SMILES	Pf growth 96h	Shiga toxin inh	NS1 inh	Cycloheximide cs	Pf growth 48h
CC(C)(C)[C@H]1C=C(C(N)=O)O[C@@H](OCc2ccc(CO)cc2)C1	0.0%	39.8	-0.6%	13.5*	0.0%
CC1(C(=O)N/N=C/c2ccccc2)CC1(Cl)Cl (stereo unspecified)	3.29µM*	nt	-2.0%	25.6*	0.1%
CC1N(C(=O)N2CCOCC2)CCN1S(=O)(=O)c1cccc(C(F)(F)F)c1 (stereo unspecified)	25.2%	-4.5	-6.2%	2.2	31.3%
CCc1[nH]nc(C(=O)NC2CCCN(Cc3ccccc3F)C2)c1C (stereo unspecified)	13.1µM*	39.2	-8.8%	15.3	0.0%
CSc1ccccc1C(=O)N1CCOCC1	1.8%	-8.8	2.5%	-2.6	8.5%
CC(C)C[C@@H](CSc1ccc(Br)cc1)N1CCN(CC(C)C)CCC1=O	?	74.8*	-6.8%	17.7*	?
CCc1ccc(C(=O)CCC2CCCCC2=O)cc1 (stereo unspecified)	28.9%	95.8*	5.9%	36.0*	nt
COc1ccc(C(=O)Nc2ccc3ccccc3n2)c(OC)c1OC	114.3%	74.0*	8.8%	50.8*	33.7%
CN(C)c1nc(N)nc(Nc2ccccc2C#N)n1	13.1µM*	9.2	?	-1.1	-4.6%
Cc1c(N2CCCC2)cc2c(c1N)C(C)(C)CC2(C)C	-3.9%	2.1	-1.3%	-1.5	nt
COc1ccc(OCc2nc3ccccc3n2C(C)C)cc1	40.6%	13.8	-10.7%	8.9	-11.8%
O=C(NCCNC(=O)c1ccco1)c1ccc(Cl)c(Cl)c1	5.8%	-13.6	-2.4%	-0.7	-23.5%
Cc1ccc(OCC(=O)N/N=C/c2c[nH]c3ccccc23)c([N+](=O)[O-])c1	38.4%	-4.8	22.3%	-4.2	3.5%
CCOCCCNc1nc2ccccc2[nH]1	?	34.2	-1.3%	12.0*	-1.0%
Cc1ccc(C(=O)NCCCNC(=O)c2ccccc2C)cn1	?	-3.9	-11.2%	-4.1	9.3%
Cc1ccc(C(=O)NC(=S)Nc2ccc(NC(=O)c3cccc(Cl)c3)cc2)cc1	?	-10.1	-1.7%	-0.4	?
Cc1ccc(NCCC(=O)c2cccs2)cc1C	20.0%	57.6*	0.5%	49.0*	75.4%
CCC(C)(C)NC(=O)C(c1ccncc1)N(C(=O)c1sc(C)nc1C)c1ccc(C)cc1 (stereo unspecified)	19.6%	14.9	0.3%	5.2	9.28µM*
O=S1(=O)N=C(Nc2ccc(N3CCOCC3)c(Cl)c2)c2ccccc21	-4.1%	85.3*	nt	48.0*	59.0%
O=C(/C=C/c1cccc([N+](=O)[O-])c1)NC(=S)Nc1cccc(NC(=O)c2ccccc2Cl)c1	2.8%	-15.7	25.4%	-5.1	13.1µM*
Cc1[nH]c2ccccc2c1C(=O)CSc1cccc[n+]1[O-]	?	-8.8	5.5%	-2.3	-25.0%
CC(=O)OC(C)(C)C1Cc2cc3ccc(=O)oc3cc2O1 (stereo unspecified)	14.6%	45.4*	-1.1%	22.9	47.1%
CC(=O)c1cccc(NC(=S)N2CCC(Cc3ccccc3)CC2)c1	23.3%	27.7	7.8%	-3.5	?
C[C@@H](NC(=O)[C@@H]1Cc2ccccc2CN1)C(=O)NCC1CCCO1 (stereo partly specified)	6.9%	-1.9	-12.3%	-3.1	11.5%
O=C(N/N=C/c1ccc(-n2ccnc2)cc1)c1cccs1	46.6%	84.7*	-2.2%	44.8*	43.8%
SMILES	Pf growth 96h	Shiga toxin inh	NS1 inh	Cycloheximide cs	Pf growth 48h
O=C(NN1CCOCC1)c1cc(-c2cccs2)nc2ccccc12	-0.3%	-4.4	0.5%	-2.6	5.8%
O=C(c1cc(-c2ccc(Cl)cc2)on1)N1CCCC1	6.3%	89.8*	7.4%	37.3*	195.2%
O=C(Nc1nc(-c2ccccc2)c(-c2ccccc2)o1)c1ccc(F)cc1	9.28µM*	6.6	-67.8%	0.4	?
O=S(=O)(c1ccc(Oc2ccc(S(=O)(=O)N3CCOCC3)cc2)cc1)N1CCOCC1	?	44.6	1.6%	-1.3	-12.2%
CCCC(=O)Nc1cc(-c2cn3cccnc3n2)ccc1OC	35.0%	-11.1	-1.4%	1.1	56.1%
CCCCCCSc1nnc(-c2cnn(-c3ccccc3)c2-n2cccc2)n1C	nt	-25.1	-79.1%	7.3	-29.5%
Nc1ccc(C(=O)N/N=C/c2cn(Cc3ccccc3)c3ccccc23)cc1	?	15.8	1.2%	16.9*	-0.2%
